Data reported in the supplement of paper PMC13380429.

System: Vero E6 infected with SARS-CoV-2
Assay: inhibition of SARS-CoV-2 cytopathic effect; higher = more antiviral protection, active = above 15
Settings: 48 h

Measured: inhibition of SARS-CoV-2 cytopathic effect

C=CCN(C)CCCCCCOc1ccc(C(=O)c2ccc(Br)cc2)c(F)c1
inactive: 1 nM 0.63% | 8.33 nM 1.12% | 100 nM 2.12% | 833.33 nM 0.47% | 10000 nM 13.8%

C[C@]12CC[C@@H]3c4ccc(O)cc4C[C@@H](CCCCCCCCC[S+]([O-])CCCC(F)(F)C(F)(F)F)[C@H]3[C@@H]1CC[C@@H]2O (stereo not given in full) [fulvestrant]
inactive: 1 nM -1.55% | 8.33 nM -1.22% | 100 nM 0.63% | 833.33 nM -0.23% | 10000 nM -0.95%

N#Cc1cnc2c(Cl)cc(NCc3cn(CCN4CCCCCC4)nn3)cc2c1Nc1ccc(F)c(Cl)c1 [cot-inhibitor-1]
inactive: 1 nM -0.74% | 8.33 nM 2.31% | 100 nM -0.11% | 833.33 nM -2.18% | 10000 nM -14%

CC(=O)c1ccc2c(c1)C(=O)C1(CC1)O2 [spizofurone]
inactive: 1 nM -4.51% | 8.33 nM 5.43% | 100 nM 0.26% | 833.33 nM 0.65% | 10000 nM 2.1%

O=C1N[C@@H]2[C@@H](O)[C@@H](O)[C@H](O)[C@@H](CO)N2C1=O [kifunensine]
inactive: 1 nM 0.31% | 8.33 nM 1.46% | 100 nM 3.44% | 833.33 nM 4.14% | 10000 nM 14.9%

COc1ccc(NC(=O)c2ccc(-c3ccc(-c4noc(C)n4)cc3C)cc2)cc1N1CCN(C)CC1
inactive: 1 nM 4.92% | 8.33 nM 6.46% | 100 nM 0.49% | 833.33 nM -1.73%
active: 10000 nM 36.7%

Cc1cc(CN2CCN(c3c(Br)cnc4nc(-c5ccc(N6CCN(C)CC6)cc5)[nH]c34)CC2)no1
inactive: 1 nM -1.63% | 8.33 nM -1.4% | 100 nM -0.54% | 833.33 nM -5% | 10000 nM -6.41%

CC[C@H]1[C@@H](O)[C@@H]2[C@H](CC[C@]3(C)[C@@H]([C@H](C)CCC(=O)O)CC[C@@H]23)[C@@]2(C)CC[C@@H](O)C[C@@H]12 [obeticholic-acid]
inactive: 1 nM 0.365% | 8.33 nM 1.41% | 100 nM 1.03% | 833.33 nM 2.73% | 10000 nM 1.65%

CC(C)C[C@@H](N)C1(c2ccc(Cl)cc2)CCC1
inactive: 1 nM -0.06% | 8.33 nM -2.41% | 100 nM -2.87% | 833.33 nM -1.42% | 10000 nM -7.34%

CNC(=S)C1(c2ccccn2)CCCS1 (stereo not given) [picartamide]
inactive: 1 nM -4.38% | 8.33 nM 0.23% | 100 nM -0.26% | 833.33 nM 2.39% | 10000 nM 6.75%

CC(C)(O)C(=O)N1CCN(c2ccc(C(F)(F)F)c(C3=C(c4c[nH]c5ccccc45)C(=O)NC3=O)c2)CC1
inactive: 1 nM -0.88% | 8.33 nM -0.68% | 100 nM -5.41% | 833.33 nM -0.21% | 10000 nM 4.03%

CCCSc1nc(N[C@@H]2C[C@H]2c2ccc(F)c(F)c2)c2nnn([C@@H]3C[C@H](OCCO)[C@@H](O)[C@H]3O)c2n1 [ticagrelor]
inactive: 1 nM -0.64% | 8.33 nM 1.24% | 100 nM -0.46% | 833.33 nM 0.82% | 10000 nM 1.32%

CCCCOc1cc(CC2CNC(=O)N2)ccc1OC (stereo not given)
inactive: 1 nM -0.73% | 8.33 nM 1.6% | 100 nM -3.01% | 833.33 nM -0.63% | 10000 nM -1.88%

O=C(O)COc1nn(Cc2ccccc2)c2ccccc12 [bendazac]
inactive: 1 nM -1.4% | 8.33 nM 2.21% | 100 nM 0.57% | 833.33 nM -1.97% | 10000 nM -2.52%

CCCC(C)C1(CC)C(=O)NC(=S)NC1=O (stereo not given) [thiopental]
inactive: 1 nM -0.77% | 8.33 nM 0.01% | 100 nM 0.2% | 833.33 nM 1.29% | 10000 nM 0.45%

N#Cc1cc(NC(=O)C(=O)O)c(Cl)c(NC(=O)C(=O)O)c1 [lodoxamide]
inactive: 1 nM -2.56% | 8.33 nM 1.86% | 100 nM -0.16% | 833.33 nM -3.06% | 10000 nM -0.06%

Cc1nc2c([nH]1)-c1ccccc1N(C(=O)c1ccc(NC(=O)c3ccccc3-c3ccccc3)cc1)CC2 [conivaptan]
inactive: 1 nM 3.24% | 8.33 nM -1.76% | 100 nM 0.14% | 833.33 nM -0.62% | 10000 nM -6.5%

O=C(O)COC(=O)Cc1ccccc1Nc1c(Cl)cccc1Cl [aceclofenac]
inactive: 1 nM 0.39% | 8.33 nM 0.9% | 100 nM 0.17% | 833.33 nM -0.85% | 10000 nM 0.58%

C[C@]12CC[C@H](O)CC1=CC[C@@H]1[C@@H]2CC[C@]2(C)C(=O)CC[C@@H]12
inactive: 1 nM 1.25% | 8.33 nM 0.45% | 100 nM 0.19% | 833.33 nM 5.63% | 10000 nM 1.12%

CO[C@@]12[C@H](COC(N)=O)C3=C(C(=O)C(C)=C(N)C3=O)N1C[C@@H]1N[C@@H]12 [mitomycin-C]
inactive: 1 nM -6.42% | 8.33 nM -2.65% | 100 nM -0.38% | 833.33 nM -1.53% | 10000 nM -5.17%

C[C@@H]1CCO[C@H]2Cn3cc(C(=O)NCc4ccc(F)cc4F)c(=O)c(O)c3C(=O)N12 [dolutegravir]
inactive: 1 nM -0.6% | 8.33 nM 1.42% | 100 nM 4% | 833.33 nM 1.93% | 10000 nM 4.1%

Cc1c(C(=O)NC2CCCCC2)sc2nc3ccc(N)cc3n12
inactive: 1 nM 0.16% | 8.33 nM -2.6% | 100 nM -1.92% | 833.33 nM -0.52% | 10000 nM 0.2%

O=C(O)CCC(=O)Nc1ccc(S(=O)(=O)Nc2nccs2)cc1 [succinylsulfathiazole]
inactive: 1 nM -0.25% | 8.33 nM 0.46% | 100 nM 0.51% | 833.33 nM 0.85% | 10000 nM -0.56%

CCCCOc1ccc(C(=O)Nc2ccc(F)cc2F)cc1
inactive: 1 nM -1.89% | 8.33 nM 2.63% | 100 nM -3.66% | 833.33 nM -1.37% | 10000 nM -1.07%

Cc1ccc(S(=O)(=O)/C=C/C#N)cc1
active: 10000 nM 18.8%
inactive: 1 nM 0.18% | 8.33 nM -2.24% | 100 nM 0.01% | 833.33 nM 4.59%

CO[C@@]1(NC(=O)CSC[C@@H](N)C(=O)O)C(=O)N2C(C(=O)O)=C(CSc3nnnn3C)CS[C@@H]21 [cefminox]
inactive: 1 nM -0.91% | 8.33 nM 0.78% | 100 nM -1.2% | 833.33 nM -1.63% | 10000 nM 1.75%

COc1ccc2[nH]c(-c3ccccc3)c(CCNC(C)=O)c2c1 [2-phenylmelatonin]
inactive: 1 nM 0.42% | 8.33 nM -1.88% | 100 nM 0.56% | 833.33 nM -2.59% | 10000 nM -0.4%

NC(=O)N1c2ccccc2CC(=O)c2ccccc21 [oxcarbazepine]
inactive: 1 nM 0.74% | 8.33 nM 3.71% | 100 nM 4.19% | 833.33 nM -0.85% | 10000 nM 4.57%

Nc1nc(=O)c2sc(=O)n([C@@H]3O[C@H](CO)[C@@H](O)[C@H]3O)c2[nH]1
inactive: 1 nM 2.96% | 8.33 nM 0.81% | 100 nM -0.66% | 833.33 nM 1.35% | 10000 nM -1.43%

O=C1NCN(c2ccccc2)C12CCN(CC1COc3ccccc3O1)CC2 (stereo not given) [spiroxatrine]
inactive: 1 nM -0.76% | 8.33 nM 0.74% | 100 nM 1.03% | 833.33 nM 0.28% | 10000 nM 0.38%

Cn1nnc(-c2ccc(-c3ccc(N4C[C@H](CO)OC4=O)cc3F)cn2)n1 [tedizolid]
inactive: 1 nM -0.87% | 8.33 nM 1.38% | 100 nM -1.69% | 833.33 nM 0.43% | 10000 nM -0.79%

CCS(=O)(=O)N(C)[C@@H]1c2cc(C#N)ccc2OC(C)(C)[C@H]1O.CCS(=O)(=O)N(C)[C@H]1c2cc(C#N)ccc2OC(C)(C)[C@@H]1O (racemic) [chromanol-(+/-)]
inactive: 1 nM -3.93% | 8.33 nM 0.47% | 100 nM -1.69% | 833.33 nM -0.89% | 10000 nM -1.62%

N=C(N)NC(=N)NCCc1ccccc1 [phenformin]
inactive: 1 nM -3.22% | 8.33 nM 0.38% | 100 nM -2.7% | 833.33 nM -2.58% | 10000 nM -5.63%

COCCCOc1cc(C[C@@H](C[C@H](N)[C@@H](O)C[C@H](C(=O)NCC(C)(C)C(N)=O)C(C)C)C(C)C)ccc1OC [aliskiren-hemifumarate]
inactive: 1 nM 0.8% | 8.33 nM -0.18% | 100 nM -1.58% | 833.33 nM -0.63% | 10000 nM -0.23%

O=C(O)CCCN1C(=O)c2cccc3cccc(c23)C1=O [isodibut]
inactive: 1 nM -4.53% | 8.33 nM -1.77% | 100 nM -4.8% | 833.33 nM -0.3% | 10000 nM -2.2%

Cn1ccc2cc3c(cc21)CCN3C(=O)Nc1cccnc1
inactive: 1 nM 1.1% | 8.33 nM 0.1% | 100 nM 1.8% | 833.33 nM 0.79% | 10000 nM 2.05%

N#CCNC(=O)c1ccc(-c2ccnc(Nc3ccc(N4CCOCC4)cc3)n2)cc1
inactive: 1 nM -0.49% | 8.33 nM -0.77% | 100 nM -0.33% | 833.33 nM -4.04% | 10000 nM -6.6%

O=C1C2CC=CCC2C(=O)N1SC(Cl)(Cl)Cl (stereo not given) [captan]
inactive: 1 nM 1.85% | 8.33 nM 4.35% | 100 nM 4.16% | 833.33 nM 4.29% | 10000 nM 7.49%

CCNC1(C(N)=O)CCN(c2ncnc3c2nc(-c2ccccc2Cl)n3-c2ccc(Cl)cc2)CC1
inactive: 1 nM -2.1% | 8.33 nM 0.22% | 100 nM 1.6% | 833.33 nM 7.17% | 10000 nM -0.26%
